Assay results published in PubChem BioAssay AID540336 (Broad Institute, 2011).
Values joined by “and” are separate entries in the source; they are usually repeats but may differ in a detail not shown here. Identical values can stand only once. The whole screen tested about 330,000 compounds, of which about 520 (0.16%) were called active.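 The calls were made as follows: active = inhibition of at least 50% in every replicate; inconclusive = best replicate reaches 50% inhibition but some replicates fall short; inactive = the rest.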 The entries come from a sample that favours actives as a whole. The source holds several records for some structures; these can differ, active in one and inactive in another.

The molecules below were run against Histone acetyltransferase RTT109 (Candida albicans (strain SC5314 / ATCC MYA-2876)) (UniProt Q5AAJ8) (assay: inhibitors of C. albicans Rtt109/Vps75 HAT, primary screen, biochemical, ThioGlo CoA-SH fluorescence, plate reader (AID 540336)). Settings: purified Rtt109/Vps75, ThioGlo CoA-SH fluorescence, 4 h; at 34.9 µM; stronger effect = higher value.
Sequence of Histone acetyltransferase RTT109 (Candida albicans (strain SC5314 / ATCC MYA-2876)) (Q5AAJ8 whole entry, looked up): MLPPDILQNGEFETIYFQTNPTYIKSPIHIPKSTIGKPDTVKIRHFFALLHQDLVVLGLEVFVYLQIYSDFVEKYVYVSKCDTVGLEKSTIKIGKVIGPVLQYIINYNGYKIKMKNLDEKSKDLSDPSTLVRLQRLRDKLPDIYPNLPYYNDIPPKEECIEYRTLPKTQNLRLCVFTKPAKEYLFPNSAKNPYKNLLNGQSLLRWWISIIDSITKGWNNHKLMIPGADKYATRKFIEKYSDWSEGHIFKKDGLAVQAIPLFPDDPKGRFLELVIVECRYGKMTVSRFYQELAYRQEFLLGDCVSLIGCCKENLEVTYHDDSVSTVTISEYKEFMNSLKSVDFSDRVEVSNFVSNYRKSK

Row | SMILES | inhibition
1 | CCSc1nc2sc3c(c2c(=O)n1-c1ccc(C)cc1)CCN(C)C3 | 8.04% (inactive)
2 | COc1cc(/C=C/c2ccc(/C=C/c3cc(OC)c(OC)c(OC)c3)cc2)cc(OC)c1OC | 1.49% (inactive)
3 | Oc1c(CN2CCCC2)cc(COCc2ccccc2)c2cccnc12 | -7.26% (inactive)
4 | CC1(C)CC(CCC(=O)Nc2ccccc2Cl)C(=O)O1 (centres undefined) | -18.6% (inactive)
5 | COc1ccc(C(=O)N(C)Cc2ccc(OC)c(OC)c2OC)cc1S(=O)(=O)N1CCOCC1 | 1.9% (inactive)
6 | O=C(NC(Cc1ccccc1)C(=O)N1CCCC(C(F)(F)F)C1)c1ccccc1 (centres undefined) | 8.65% (inactive)
7 | O=C(NCC(=O)N1CCCC(C(F)(F)F)C1)c1ccccc1F (centres undefined) | -12.6% (inactive)
8 | Cc1nn(-c2ncccn2)c2c1C(=O)CC(C)(C)C2Br (centres undefined) | 8.81% (inactive)
9 | Cc1ccc(S(=O)(=O)N2CCN(C(=O)COC(=O)/C=C/c3cccc(Cl)c3)CC2)c(C)c1 | 5.03% (inactive)
10 | COc1ccc(CNC(=O)COC(=O)C2=Cc3ccccc3OC2)cc1 | 7.22% (inactive)
11 | COc1ccc(-c2ccc3c(c2)[C@@H]2C[C@H](N(C)S(=O)(=O)c4ccccc4)[C@H]([C@H](C)O)C(=O)N2CC3)cc1 | -7.44% (inactive)
12 | COc1ccc(Cn2cc(CN3CCS(=O)(=O)N(Cc4ccc(-c5cccc(Cl)c5)cc4)C(C)C3=O)nn2)cc1 (centres undefined) | 11.2% (inactive)
13 | CCN(Cc1cc2cc(C)ccc2[nH]c1=O)S(=O)(=O)c1ccccc1 | 6.13% (inactive)
14 | Cc1ccc(Cn2c(C)c3cnn(CC(=O)NCCN4CCOCC4)c(=O)c3c2C)cc1 | 4.07% (inactive)
15 | C=CCn1c(=O)n(C)c2c(=O)n(C)c(=O)n(C)c21 | 1.91% (inactive)
16 | COc1ccc(CN2CC(C(=O)NCCN3CCN(c4ccccc4F)CC3)CC2=O)cc1 (centres undefined) | -11.1% (inactive)
17 | CC(C)c1cc(CN2CCOCC2)cc(C(C)C)c1O | -6.21% (inactive)
18 | Cc1cccc(N2CCN(c3ccc(NC(=O)/C=C\C(=O)O)cc3)CC2)c1 | 3.01% (inactive)
19 | COc1ccc(CCNC(=O)CSc2nc(-c3ccc(OC)c(OC)c3)ccc2C#N)cc1 | 0.0988% (inactive)
20 | FC(F)(F)c1ccc(-c2cccc3c2C2CC3CCN2Cc2ccccc2)cc1 (centres undefined) | -0.156% (inactive)
21 | O=C(c1cccnc1)N(c1cc2sc(=O)oc2c2ccccc12)S(=O)(=O)c1ccccc1 | 101% (active)
22 | Cc1cc(C)c2c(NC(=O)C3CC3)nn(C)c2n1 | -4.52% (inactive)
23 | Nc1ccccc1SC(C[N+](=O)[O-])c1ccccc1 (centres undefined) | 108% (active)

Row | SMILES | inhibition
24 | COc1ccc(CCC(=O)Nc2ccc(Cl)c(S(=O)(=O)N3CCOCC3)c2)cc1OC | 4.5% (inactive)
25 | Cc1ccc(S(=O)(=O)n2oc(=O)c(C3CCCCC3)c2N)cc1 | 0.705% (inactive)
26 | O=C1C=C(NS(=O)(=O)c2ccccc2)C(=O)c2ccccc21 | -1.13% (inactive)
27 | COc1cc2c(cc1OC)C(C(C)C)=NC(C)(C)C2 | -260% (inactive)
28 | COc1ccccc1NC(=O)CSc1nc2sc3c(c2c(=O)n1-c1ccccc1)CCN(C)C3 | 59.4% (active)
29 | CCOc1ccc(-n2c(SCC(=O)OC)nc3sc4c(c3c2=O)CCN(C)C4)cc1 | -6.79% (inactive)
30 | O=C(Nc1ccccc1Cl)O/N=C(/c1ccccc1)c1ccccn1 | -0.825% (inactive)
31 | CCOC(=O)CCC(NC(=O)c1ccc(CNc2nc3cc(C(F)(F)F)ccc3nc2C(=O)OCC)cc1)C(=O)OCC (centres undefined) | 9.24% (inactive)
32 | COc1cccc2sc(N(CCCN(C)C)C(=O)C(c3ccccc3)c3ccccc3)nc12 | -2% (inactive)
33 | Cc1c(CCOC(=O)CC23CC4CC(CC(C)(C4)C2)C3)sc[n+]1Cc1ccc([N+](=O)[O-])cc1 | 64.3% (active) and -8% (inactive)
34 | Nc1cc2c(cc1Br)-c1ccc(F)cc1C2=O | -11.8% (inactive)
35 | CNC(=O)NC(=O)C(C)N1CCN(C/C=C/c2ccccc2)CC1 (centres undefined) | -0.128% (inactive)
36 | NC(=O)c1ncn([C@@H]2O[C@H](CNCc3cnc(N4CCOCC4)s3)[C@@H](O)[C@H]2O)n1 | 0.868% (inactive)
37 | CC(C(=O)NC1CCS(=O)(=O)C1)N1C(=O)/C(=C/c2ccc(Cl)cc2)SC1=S (centres undefined) | 180% (active)
38 | CC(=O)OCC(=O)C1(O)CCC2C3CC(C)C4=CC(=O)CCC4(C)C3C(O)CC21C (centres undefined) | -0.0615% (inactive)
39 | CC12CCCCC1=CC(=O)CC2 (centres undefined) | -10.3% (inactive)
40 | O=C1/C(=C\c2ccc([N+](=O)[O-])cc2)CS(=O)(=O)C/C1=C/c1ccc([N+](=O)[O-])cc1 | -5.87% (inactive)
41 | CN(C)/C=C(/C(=O)c1ccccc1)S(=O)(=O)c1ccc(Cl)cc1 | 0.945% (inactive)
42 | O=C(Nc1ccccc1Cl)c1ccccc1S(=O)(=O)c1ccccc1[N+](=O)[O-] | 22.9% (inactive)
43 | OCCN1CCN(CCO)C1=S | -2.55% (inactive)
44 | Cn1cc(C2OC(=O)c3ccccc32)c2ccccc21 (centres undefined) | 0.802% (inactive)
45 | CC(=O)Nc1ccc(NC(=O)COc2ccccc2C(=O)Nc2cccc(Cl)c2Cl)cc1 | -5.99% (inactive)
46 | COc1cccc2sc(N(CCCN(C)C)C(=O)CCS(=O)(=O)c3ccccc3)nc12 | 83.9% (active)

Row | SMILES | inhibition
47 | CC(C)[C@@H](C(=O)OCC(=O)c1ccc2c(c1)NC(=O)CO2)N1C(=O)c2ccccc2C1=O | 2.17% (inactive)
48 | O=C(Nc1ccccc1Cl)/C(Cl)=C(\Cl)S(=O)c1ccccc1 (centres undefined) | 136% (active)
49 | COc1cc(/C=C/C(=O)OCC(=O)NC2CC2)cc(OC)c1OC | 10.9% (inactive)
50 | CSCCC(NC(=O)COc1ccccc1)C(=O)OCc1ccc(Cl)cc1 (centres undefined) | -1.24% (inactive)
51 | CC(C)(C)C(=O)Nc1cccc(-c2ccc[nH]2)n1 | -1.5% (inactive)
52 | CC1CN(Cc2ccco2)C(=S)N(c2ccccc2)C1=O (centres undefined) | 3.62% (inactive)
53 | O=[N+]([O-])c1ccc(NS(=O)(=O)c2ccccc2)c(Cl)c1 | -7.39% (inactive)
54 | CCCCN1CC(CO)Oc2cccc(F)c2S1(=O)=O (centres undefined) | -0.514% (inactive)
55 | Cc1ccc(C(=O)CSc2ccccc2C(=O)O)cc1 | -2.24% (inactive)
56 | O=c1nc(NO)ccn1C1CCCO1 (centres undefined) | -2.47% (inactive)
57 | CCC1([N+](=O)[O-])COC(c2ccc(C)cc2)OC1 (centres undefined) | -3.32% (inactive)
58 | CC(C)C[C@H]1CN([C@@H](CC(C)C)CN2CCC[C@@H]2CN2C(=O)C(=O)NC[C@@H]2Cc2ccccc2)C(=O)C(=O)N1CCc1ccccc1 | 3.1% (inactive)
59 | CCNC(=S)NCC | 3.05% (inactive)
60 | CN(C)C(CNC(=O)c1cc2ccccc2o1)c1ccccc1 (centres undefined) | 2.45% (inactive)
61 | C=CCNC(=O)C1CC=CCC1C(=O)O (centres undefined) | -1.04% (inactive)
62 | CCN1CCC(O)(/C=C/c2ccc(C)cc2)C(C(=O)/C=C/c2ccc(C)cc2)C1 (centres undefined) | 3.59% (inactive)
63 | CC(C)C(=O)Nc1c2c(nn1-c1ccccc1)CSC2 | 2.65% (inactive)
64 | CC(C(=O)Nc1ccc(O)c(C(=O)O)c1)N1C(=O)/C(=C/c2cccs2)SC1=S (centres undefined) | 81.1% (active)
65 | COc1ccccc1NC(=O)/C=C/C(N)=O | 121% (active)
66 | O=[N+]([O-])c1ccc(C=NN=Cc2ccc([N+](=O)[O-])cc2)cc1 | -12.3% (inactive)
67 | CCn1c(SCC(=O)Nc2ccc(Br)cc2)nc2sc3c(c2c1=O)CCN(C)C3 | 51.8% (active)
68 | Cc1cccc(C=CC(=O)c2ccc(Cl)cc2)c1 | -3.33% (inactive)
69 | O=C(Nc1ccc2c(c1)OCCO2)C1CCCC1 | -1.87% (inactive)

Row | SMILES | inhibition
70 | CC(=O)Nc1c2c(nn1-c1cccc(C)c1)CSC2 | -4.46% (inactive)
71 | O=C(COc1ccccc1)Nc1ccc(C(=O)N2CCCC2)cc1 | 28.7% (inactive)
72 | CCc1c(Nc2ccccc2Cl)nc(N)[nH]c1=O | 4.46% (inactive)
73 | O=c1[nH]c2ccccc2n2c(-c3ccccc3)nnc12 | 127% (active)
74 | CCC(=O)N(CCc1ccccc1)Cc1cc2cc(C)ccc2[nH]c1=O | 54.1% (active)
75 | Cc1cccc(CC2(O)C(=O)Nc3ccccc32)n1 (centres undefined) | -2.36% (inactive)
76 | Cn1c(=O)[nH]c2c(c(C(=O)O)nn2C)c1=O | 7.13% (inactive)
77 | Cc1cn(C2CC(O)C(CO)O2)c(=O)n(CCCc2ccccc2)c1=O (centres undefined) | 5.62% (inactive)
78 | CC(=O)OC1CCC2(C)C(=CCC3C4CC(=O)N(O)C(=O)C4(C)CCC32)C1 (centres undefined) | 1.39% (inactive)
79 | O=C(O)c1ccc([N+](=O)[O-])cc1Sc1ccsc1 | -13.5% (inactive)
80 | O=C(CCN1C(=O)/C(=C/c2cccs2)SC1=S)NNC(=O)c1cccc(O)c1 | 2.35% (inactive)
81 | O=C1OCC2=C1C(c1ccc(Cl)cc1)c1cc3c(cc1O2)OCO3 (centres undefined) | 8.44% (inactive)
82 | COc1cccc(CNC(=O)CCCC(=O)Nc2cccc([N+](=O)[O-])c2)c1 | -7.21% (inactive)
83 | Cc1ccc(C(C[N+](=O)[O-])c2c(C)cc3ccccn23)cc1 (centres undefined) | 2.3% (inactive)
84 | NC(=O)C1(Nc2ccccc2Cl)CCCC1 | -1.87% (inactive)
85 | COc1ccccc1C(=O)c1ccccc1C(=O)c1ccccc1 | -0.662% (inactive)
86 | CCCCNC1(C#N)CCN(Cc2ccccc2)CC1 | 0.637% (inactive)
87 | CC1CCN(CC(O)COc2ccc(C(=O)c3ccccc3)cc2)CC1 (centres undefined) | 0.839% (inactive)
88 | COC(=O)c1c(NC(=O)C2CC(C)=C(C)CC2C(=O)O)sc2c1CCCCC2 (centres undefined) | 56.5% (active)
89 | O=C1c2ccccc2C(=O)C1C(=O)C1CC1 | 0.0105% (inactive)
